The structures appear in SMILES notation. Hit rate of the full screen: of about 2,400 compounds, about 750 (31%) were called active. The list shows a part of the results. A number with no mark means an inactive call.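 Rule for the calls: active = median signal gain over dofetilide-blocked control wells reaching their mean plus 3 SD, so readout 1 at least 0; inactive = the rest.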

The target of this assay is Voltage-gated inwardly rectifying potassium channel KCNH2 (Homo sapiens) (UniProt Q12809). The assay can be described thus: modulators restoring hERG flux under dofetilide – cell-based, thallium flux, duplicate retest, dofetilide IC70, confirmation (AID 1835). The note with it: hERG cell line, FluxOR thallium flux, dofetilide-blocked; at 10 µM; stronger effect = higher value. A general note: hERG is a cardiac potassium channel; its block is linked to QT prolongation.
Sequence of Voltage-gated inwardly rectifying potassium channel KCNH2 (Homo sapiens) (Q12809 whole entry, looked up): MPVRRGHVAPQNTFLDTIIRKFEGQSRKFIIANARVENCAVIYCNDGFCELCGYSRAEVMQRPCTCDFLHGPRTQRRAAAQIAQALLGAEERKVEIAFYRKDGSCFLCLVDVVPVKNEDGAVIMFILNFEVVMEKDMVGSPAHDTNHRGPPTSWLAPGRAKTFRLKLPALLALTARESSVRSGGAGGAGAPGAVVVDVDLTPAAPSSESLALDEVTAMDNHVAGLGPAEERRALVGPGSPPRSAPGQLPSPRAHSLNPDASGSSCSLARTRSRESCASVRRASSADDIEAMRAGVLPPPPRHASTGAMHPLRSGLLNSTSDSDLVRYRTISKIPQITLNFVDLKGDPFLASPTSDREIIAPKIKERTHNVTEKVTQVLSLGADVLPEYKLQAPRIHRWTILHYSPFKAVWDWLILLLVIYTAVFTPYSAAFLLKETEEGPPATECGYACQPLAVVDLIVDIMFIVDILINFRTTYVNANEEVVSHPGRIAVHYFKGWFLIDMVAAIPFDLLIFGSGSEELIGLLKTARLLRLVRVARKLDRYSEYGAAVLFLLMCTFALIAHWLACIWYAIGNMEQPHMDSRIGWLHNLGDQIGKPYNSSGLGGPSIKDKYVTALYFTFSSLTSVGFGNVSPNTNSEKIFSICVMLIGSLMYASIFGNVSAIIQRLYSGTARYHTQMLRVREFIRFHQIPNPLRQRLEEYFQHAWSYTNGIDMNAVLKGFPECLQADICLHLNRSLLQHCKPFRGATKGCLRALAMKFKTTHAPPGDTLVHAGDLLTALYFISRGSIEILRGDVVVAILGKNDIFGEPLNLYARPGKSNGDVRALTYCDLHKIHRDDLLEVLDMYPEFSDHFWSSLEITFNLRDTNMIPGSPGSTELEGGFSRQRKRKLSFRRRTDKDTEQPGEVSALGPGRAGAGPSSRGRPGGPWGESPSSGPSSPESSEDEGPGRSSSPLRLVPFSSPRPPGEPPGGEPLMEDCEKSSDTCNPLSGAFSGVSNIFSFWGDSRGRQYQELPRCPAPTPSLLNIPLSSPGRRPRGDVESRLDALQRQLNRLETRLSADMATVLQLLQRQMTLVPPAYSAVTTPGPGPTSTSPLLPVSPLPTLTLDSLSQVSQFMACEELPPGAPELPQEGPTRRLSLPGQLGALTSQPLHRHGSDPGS
Regarding `N#CC1=C(N)Oc2c(c(=O)oc3ccccc23)C1c1cccnc1` (stereo unspecified), the activity increase over dofetilide control, less the hit threshold is 8% (active).

Take `NS(=O)(=O)c1ccc(-c2ccc(C=C3C(=O)NC(=O)NC3=O)o2)cc1`: the activity increase over dofetilide control was -2%.

As for `CCCc1[nH]nc2c1C1(C(=O)N(Cc3ccccc3)c3ccccc31)C(C(=O)OC)=C(N)O2` (stereo unspecified), the activity increase over dofetilide control, less the hit threshold is -35%.

`Cc1ccc(/C=C2\C(=O)NC(=S)N(c3ccc(F)cc3)C2=O)s1`: the activity increase over dofetilide control is 5% (active).

`C1CCC2S[C@H]3CCCCC3NC2C1` (stereo partly specified): the activity increase over dofetilide control, less the hit threshold is -17%.

Take `O=c1c2cc(Br)ccc2[nH]c(=S)n1-c1ccccc1`: the activity increase over dofetilide control, less the hit threshold was 2% (active).

As for `COc1ccc2c3c1OC1C(O)C=CC4C(C2)[N+](C)(C)CCC341` (stereo unspecified), the activity increase over dofetilide control is -2%.

On to `O=c1[nH]c(=S)[nH]c(O)c1N=Nc1ccc(S(=O)(=O)N2CCc3ccccc32)cc1`, for which the activity increase over dofetilide control was 25% (active).

Consider `NC(=O)Cn1cc(C(=O)c2ccccc2F)c2ccccc21`, for which the activity increase over dofetilide control is -9%.

`COc1cccc(OC)c1C(=O)Nc1nc(N)n(-c2ccccc2)n1`: the activity increase over dofetilide control, less the hit threshold was -22%.

`N#CCCn1cc(C(=O)Nc2ccccc2Cl)c(-c2ccc(F)cc2)n1`: the activity increase over dofetilide control, less the hit threshold is -14%.

Turning to `O=c1[nH]c(O)c(/C=C2/C=CC(c3cc(Cl)ccc3Cl)=N2)c(=O)[nH]1`, the activity increase over dofetilide control is 30% (active).

`CC(C)(C)c1ccc(OC(=O)N2CCCCC2)cc1`: the activity increase over dofetilide control, less the hit threshold was -16%.

Regarding `CN(C)C(=O)O/N=C(\N)COc1ccc(C(C)(C)C)cc1`, the activity increase over dofetilide control, less the hit threshold is -17%.

As for `O=C(COc1ccc(Br)cc1)N1CCN(Cc2ccc3c(c2)OCO3)CC1`, the activity increase over dofetilide control, less the hit threshold is -12%.

Turning to `C=CCn1c(O)c(/C=C2/C=c3ccccc3=N2)c(=O)[nH]c1=S`, the activity increase over dofetilide control is 96% (active).

As to `CC/C(=C\C=C\[C@@H]1C=C[C@@H]2CCC[C@H]2[C@@H]1C(=O)c1ccc[nH]1)[C@@H]1O[C@@H]([C@@H](C)C(=O)O)CC[C@@H]1C`, the activity increase over dofetilide control, less the hit threshold was 128% (active).

`O=C1NC(=O)N(CCNc2ncc(C(F)(F)F)cc2Cl)C(=O)C1Cc1ccc(Cl)cc1` (stereo unspecified): the activity increase over dofetilide control was -11%.

As to `CCCCn1c(O)c(C(CC)=Nc2ccc(OCC)cc2)c(=O)[nH]c1=O`, the activity increase over dofetilide control was -23%.

In the case of `O=C(O)CCC(=O)NCCC1=c2ccccc2=N/C1=C\c1c(O)n(Cc2ccc(F)cc2)c(=S)[nH]c1=O`, the activity increase over dofetilide control is 11% (active).

As for `O=c1[nH]c(=S)[nH]c(O)c1/C=C1/C=c2ccccc2=N1`, the activity increase over dofetilide control was 14% (active).

As to `CC1N=C(c2ccccc2Cl)c2cc(Br)ccc2NC1=O` (stereo unspecified), the activity increase over dofetilide control was -24%.

As for `O=c1c2ccccc2[nH]c(=S)n1-c1ccc2c(c1)OCCO2`, the activity increase over dofetilide control, less the hit threshold was -26%.

Take `Oc1cccc2cccnc12`: the activity increase over dofetilide control, less the hit threshold is -5%.

`CN1C(=O)C(Cc2ccc3c(c2)OCO3)C(=O)N(C)C1=O`: the activity increase over dofetilide control was -15%.

For `O=C1NC(=O)N(c2ccccc2)C(=O)/C1=C/c1ccc(Sc2ccccc2)o1`, the activity increase over dofetilide control was -6%.

Regarding `O=C(O)c1c[nH]c2ccc(S(=O)(=O)N(CCCl)CCCl)cc12`, the activity increase over dofetilide control, less the hit threshold was -11%.

For `O=C1NC(=O)N(Cc2ccccc2Cl)C(=O)/C1=C/N1CCOCC1`, the activity increase over dofetilide control is -7%.

For `O=S(=O)(c1ccccc1)N1CCCCC1c1cccnc1` (stereo unspecified), the activity increase over dofetilide control, less the hit threshold was -17%.

With `C=CCN1C(=O)/C(=C/c2ccc(Br)s2)C(=O)NC1=S`, the activity increase over dofetilide control is 8% (active).

For the compound `CN1C(=O)/C(=C/c2ccc(Cl)s2)C(=O)NC1=S`, the activity increase over dofetilide control is 12% (active).

Turning to `CCOC(=O)c1c(NS(=O)(=O)c2ccccc2)n(CCCOC)c2nc3ccccc3nc12`, the activity increase over dofetilide control, less the hit threshold is 65% (active).

On to `COc1ccc(OC)c(N2C(=O)/C(=C/c3ccco3)C(=O)NC2=S)c1`, for which the activity increase over dofetilide control was 0%.

On to `CC(=NCc1ccco1)c1c(O)n(-c2ccc(C)cc2)c(=O)[nH]c1=O`, for which the activity increase over dofetilide control is -19%.

Regarding `O=C1NC(=O)C(=Cc2ccc(-c3ccc(Cl)cc3)o2)C(=O)N1`, the activity increase over dofetilide control is -1%.

Regarding `Cc1nc2ccccc2c(=O)n1-c1cc([N+](=O)[O-])cc([N+](=O)[O-])c1`, the activity increase over dofetilide control is -26%.

As to `CC(=NCc1ccco1)c1c(O)n(C)c(=O)n(C)c1=O`, the activity increase over dofetilide control is -12%.

`O=C1NC(=O)C(=Cc2ccc(-c3cc(Cl)ccc3[N+](=O)[O-])o2)C(=O)N1`: the activity increase over dofetilide control was -20%.

For the compound `COc1ccccc1N1CCN(Cc2ccc(F)cc2)CC1`, the activity increase over dofetilide control is -10%.

In the case of `Cc1ccccc1N1C(=O)/C(=C/c2ccco2)C(=O)NC1=S`, the activity increase over dofetilide control was 14% (active).

On to `O=C(Cn1ncc2c3ccccc3n(Cc3ccccc3F)c2c1=O)N1CCC2(CC1)OCCO2`, for which the activity increase over dofetilide control was 2% (active).

As to `CCOC(=O)Cn1cc([N+](=O)[O-])nc1[N+](=O)[O-]`, the activity increase over dofetilide control, less the hit threshold is -18%.

On to `COc1ccc(CN2CCCC(C(=O)c3sccc3C)C2)cc1O` (stereo unspecified), for which the activity increase over dofetilide control, less the hit threshold is -21%.

Take `CCn1nc(/C=C/c2ccccc2)nc2c(=O)n(C)c(=O)nc1-2`: the activity increase over dofetilide control, less the hit threshold was -22%.

With `NCCc1ccc(S(N)(=O)=O)cc1`, the activity increase over dofetilide control, less the hit threshold is -18%.

For `O=C1NC(=S)N(c2ccc(F)cc2)C(=O)/C1=C/c1ccco1`, the activity increase over dofetilide control is 4% (active).

As to `Oc1ccc(CC2(N3CCCC3)CCCCC2)cc1`, the activity increase over dofetilide control, less the hit threshold is -14%.

As to `Cc1ccc(-n2c(O)c(/C=N/Nc3ccccc3)c(=O)[nH]c2=O)cc1C`, the activity increase over dofetilide control is -5%.

`COc1ccc2c(c1)/C(=C/c1cnc[nH]1)C(=O)N2`: the activity increase over dofetilide control, less the hit threshold is -6%.

For `CCCCN1C(=O)/C(=C/c2ccc(N3CCCCCC3)cc2)C(=O)NC1=S`, the activity increase over dofetilide control is -4%.

`Cc1ccc(S(=O)(=O)NC(Cc2cnc[nH]2)C(=O)O)cc1` (stereo unspecified): the activity increase over dofetilide control, less the hit threshold is -7%.

For `CN1CCN(CC#CCOc2ccc(Cl)cc2)CC1`, the activity increase over dofetilide control, less the hit threshold is -9%.

`CN1C(=O)/C(=C\c2ccc(Br)s2)C(=O)NC1=S`: the activity increase over dofetilide control is 26% (active).

Turning to `O=C1CC(=O)N(c2cccc(C(F)(F)F)c2)C(=O)N1`, the activity increase over dofetilide control, less the hit threshold is -15%.

As to `COc1ccc(-c2nc(CSCC(=O)N3CCC4(CC3)OCCO4)c(C)o2)cc1OC`, the activity increase over dofetilide control is -23%.

For the compound `CN1CCCCC1c1ccc(-c2cccnc2)nc1` (stereo unspecified), the activity increase over dofetilide control, less the hit threshold is -15%.
